Potency data for 19 compounds are collected here from PubChem BioAssay (Tox21).

The nature of assay [1]: qHTS assay to identify small molecule antagonists of the estrogen receptor alpha (ER-alpha) signaling pathway using the BG1 cell line in the presence of 0.1 nM 17-beta-estradiol - cell viability counter screen (AID 1259241). Further: nearly all actives have a fitted effect of over 40% in size. Further: potency means the concentration at half of the fitted maximal effect. In short, it runs like this:
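Following 5 days in phenol red-free medium with charcoal-stripped serum, VM7Luc4E2 cells received test compounds alongside 0.1 nM 17beta-estradiol (final) at 37C for 22 hr. Live cells were then quantified via protease-substrate fluorescence.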
In general terms: Quantitative high-throughput screening tests each substance at several concentrations.

The nature of assay [2]: qHTS assay to identify small molecule antagonists of the androgen receptor (AR) signaling pathway using the MDA cell line in the presence of 0.5 nM R1881 - cell viability counter screen (AID 1259242). Further: nearly all actives have a fitted effect of over 45% in size. Further: potency means the concentration at half of the fitted maximal effect. Put shortly:
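Viability of MDA-kb2 cells was multiplexed with the luciferase AR readout; after 16 hr with compounds and R1881 at 0.5 nM final, CellTiter-Fluor fluorescence was recorded.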

Assay [3] addresses Estrogen receptor (Homo sapiens) (UniProt P03372). Description: qHTS assay to identify small molecule antagonists of the estrogen receptor alpha (ER-alpha) signaling pathway using the BG1 cell line in the presence of 0.1 nM 17-beta-estradiol (AID 1259244). Further: nearly all actives have a fitted effect of over 50% in size. Further: potency means the concentration at half of the fitted maximal effect. Put shortly:
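Estradiol at 0.1 nM (final) stimulates the endogenous ER-alpha of VM7Luc4E2 cells carrying an ERE-driven luciferase; compounds are co-incubated 22 h at 37C and luciferase output quantified by luminescence.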

Assay [4] is described as follows: qHTS assay to identify small molecule HDAC inhibitors (AID 1259364).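 Further: wild-type HCT-116 cells with endogenous class I/II HDAC activity; top concentration of the series differs between compounds; nearly all actives have a fitted effect of over 45% in size.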 In short, it runs like this:
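Read-out: luminescence of HDAC-Glo I/II reagent, 30 min RT, reflecting class I/II deacetylase activity in whole HCT-116 cells pre-exposed 2 h to DMSO-dissolved compounds.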

A short description of assay [5]: qHTS assay to identify small molecule HDAC inhibitors - cell viability counter screen (AID 1259365). Further: series mostly up to about 92 µM; nearly all actives have a fitted effect of over 50% in size. In short, it runs like this:
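HCT-116 wild-type, overnight attachment; 2hr drug exposure, 37C; CellTiter-Glo luminescent ATP readout after 30min RT.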

Assay [6] in a line: qHTS assay to identify small molecule agonists of the sonic hedgehog signaling (Shh) pathway - cell viability counter screen (AID 1259366). Further: nearly all actives have a fitted effect of over 50% in size. Further: potency means the concentration at half of the fitted maximal effect. Put shortly: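 Compounds in DMSO were pin-transferred onto 3T3 Gli1-Luc cells that had settled 4hr; plates then stood 24hr at 37C and 5% CO2. One hour before the end, CellTiter-Fluor was added and fluorescence recorded.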
Assay [7] in a line: qHTS assay to identify small molecule antagonists of the sonic hedgehog signaling (Shh) pathway - cell viability counter screen (AID 1259367). Further: nearly all actives have a fitted effect of over 55% in size. Further: potency means the concentration at half of the fitted maximal effect. In short, it runs like this: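 Cells: 3T3 Gli1-Luc, 2,000/well, 4 hr pre-incubation. Compounds in DMSO, then conditioned medium. Incubation 24 hr, 37C, 5% CO2. CellTiter-Fluor at 23 hr, 1 hr, fluorescence.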
Assay [8] is described as follows: qHTS assay to identify small molecule agonists of the sonic hedgehog signaling (Shh) pathway (AID 1259368; calls by dose curve;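 further: NIH/3T3-derived 3T3Gli1-Luc cells carrying a stable Gli1-driven firefly luciferase reporter; series mostly up to about 92 µM; nearly all actives have a fitted effect of over 15% in size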). Put shortly: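 A Gli1 transcriptional response element controlled firefly luciferase in 3T3Gli1-Luc cells. Compounds and a positive control were added 4 hr after plating, and cells were incubated a further 24 hr at 37 C before luminescence detection.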
A short description of assay [9]: qHTS assay to identify small molecule phospholipidosis (PLD) inducers (AID 1259344; active means well fitted curve in the direction sought with a large enough effect; an effect the other way counts as inactive or inconclusive). Put shortly: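 Phospholipidosis is scored by imaging LipidTOX-stained pits in HepG2 cells exposed to compound for 24 h at 37 C; pit counts and integrated intensities per well and per cell serve as outputs.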

Where “and” joins values, the source holds several entries; their conditions need not be identical. Equal entries are not always repeated. Inconclusive results are not listed. The source holds several records for some structures; these can differ, active in one and inactive in another. Calls of active or inactive are those of the source. Unless noted, the call rests on the fitted dose curve; in most records, active means well fitted curve in the direction sought with a large enough effect in the repeat runs; inconclusive means weak or mixed curves; inactive means no such curve, though single readings can be large; an effect the other way counts as inactive or inconclusive.

Estrogen receptor (Homo sapiens), sequence (P03372 whole entry, looked up): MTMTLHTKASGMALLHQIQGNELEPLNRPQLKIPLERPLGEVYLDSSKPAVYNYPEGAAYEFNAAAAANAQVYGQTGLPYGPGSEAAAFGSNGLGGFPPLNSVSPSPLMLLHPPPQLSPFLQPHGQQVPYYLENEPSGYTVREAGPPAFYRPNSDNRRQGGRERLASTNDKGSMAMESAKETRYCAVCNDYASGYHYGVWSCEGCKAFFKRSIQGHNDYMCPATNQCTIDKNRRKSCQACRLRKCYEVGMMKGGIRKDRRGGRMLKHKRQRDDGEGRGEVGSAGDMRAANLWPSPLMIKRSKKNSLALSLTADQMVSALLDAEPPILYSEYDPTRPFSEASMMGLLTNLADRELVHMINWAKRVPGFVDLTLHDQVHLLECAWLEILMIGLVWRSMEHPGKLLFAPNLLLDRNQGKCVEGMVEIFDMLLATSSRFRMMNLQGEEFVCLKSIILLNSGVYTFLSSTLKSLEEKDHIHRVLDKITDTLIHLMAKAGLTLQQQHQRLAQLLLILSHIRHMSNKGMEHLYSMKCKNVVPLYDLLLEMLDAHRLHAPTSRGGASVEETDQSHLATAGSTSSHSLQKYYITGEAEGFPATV

For `Oc1ccc(I)cc1`, the Potency entry in [1], in [2], in assay [3], in assay [4], in [5] and in [6] was “inactive” throughout. The Potency result in [7] is “inactive”.

`c1ccc2c(c1)[nH]c1cnccc12`: the Potency entry in [1], in assay [2], in assay [3], in assay [4], in assay [5] and in assay [6] was “inactive” in each case. Moreover, the Potency entry in assay [7] and in assay [8] was “inactive” in each case.

As for `ClCCN1CCOCC1`, the Potency entry in assay [1], in assay [2], in [3], in [4], in assay [5] and in assay [6] was “inactive” each time. Also, the Potency result in [7] and in [8] was “inactive” in each case.

As to `ClC1=C(Cl)C2(Cl)C3C(Cl)C=CC3C1(Cl)C2(Cl)Cl` (centres undefined), the Potency entry in assay [1], in assay [2], in assay [3], in assay [4], in assay [5] and in assay [6] was “inactive” each time. In addition, the Potency result in assay [7] and in assay [8] was “inactive” in each case.

For the compound `O=[N+]([O-])c1ccc(Oc2ccc(C(F)(F)F)cc2[N+](=O)[O-])cc1`, the Potency result in [1], in assay [2], in assay [3], in assay [4], in assay [5] and in [6] was “inactive” in each case. Also, the Potency entry in assay [7] was “inactive”.

In the case of `BrCBr`, the Potency result in assay [1], in assay [2], in assay [3], in assay [4], in assay [5] and in [6] was “inactive” each time. The Potency entry in assay [7] and in assay [8] was “inactive” in each case.

Take `Oc1ccc(C(=C(Cl)Cl)c2ccc(O)cc2)cc1`: the Potency entry in assay [1], in assay [2], in assay [4], in assay [5], in [6] and in assay [7] was “inactive” each time. Moreover, the Potency in assay [3] is 61 µM (active).

On to `COc1ccc(OC)c(CC(C)N)c1` (centres undefined), for which the Potency entry in [1], in assay [2], in assay [3], in assay [9], in [4] and in assay [5] was “inactive” in each case. The Potency entry in assay [6], in assay [7] and in assay [8] was “inactive” in each case.

Regarding `C[C@@H](Oc1ccc(Cl)cc1Cl)C(=O)O`, the Potency entry in [1], in assay [2], in [3], in assay [4], in assay [5] and in assay [6] was “inactive” each time. The Potency entry in [7] was “inactive”.

Consider `Cc1cc(C)cc(OP(=O)(Oc2cc(C)cc(C)c2)Oc2cc(C)cc(C)c2)c1`, for which the Potency result in assay [1], in assay [2], in assay [3], in assay [4], in assay [5] and in assay [6] was “inactive” each time. Moreover, the Potency entry in [7] and in assay [8] was “inactive” throughout.

Regarding `N#CCCC(Br)(C#N)CBr` (centres undefined), the Potency entry in assay [1], in assay [2], in assay [3], in assay [4], in [5] and in assay [8] was “inactive” each time. The Potency in assay [6] and in [7] was 27.3 µM (active) in each case.

For the compound `ClCc1ccc(Cl)cc1Cl`, the Potency entry in [1], in assay [2], in [3], in assay [4], in assay [5] and in assay [6] was “inactive” each time. For the same compound, the Potency entry in assay [7] and in assay [8] was “inactive” in each case.

Turning to `C=CC(=O)N(C)C`, the Potency entry in assay [1], in assay [2], in assay [3], in assay [4], in assay [5] and in [6] was “inactive” each time. For the same compound, the Potency result in assay [7] and in assay [8] was “inactive” throughout.

As to `CCc1nn(C)c(C(=O)NCc2ccc(C(C)(C)C)cc2)c1Cl`, the Potency in assay [1] is 0.77 µM (active); in assay [2] it was 0.433 µM (active); in assay [3], 0.0863 µM (active). The Potency result in [4], in assay [5] and in [8] was “inactive” throughout.

Regarding `CC(=[OH+])/C=C(/C)[O-].CC(=[OH+])/C=C(\C)[O-].CC(=[OH+])/C=C(\C)[O-].[Fe]`, the Potency result in assay [1], in assay [2], in [3], in [4], in assay [5] and in assay [6] was “inactive” throughout. Moreover, the Potency result in assay [7] and in [8] was “inactive” in each case.

`CN(C)[C@@H]1C(=O)C(C(N)=O)=C(O)[C@@]2(O)C(=O)C3=C(O)c4c(O)ccc(Cl)c4[C@@](C)(O)[C@H]3C[C@@H]12`: the Potency result in assay [1], in [2], in assay [9], in [4], in assay [5] and in [6] was “inactive” in each case. Further, the Potency entry in assay [7] and in [8] was “inactive” throughout.

With `BrC(Br)C(Br)(Br)Br`, the Potency entry in assay [1], in assay [2], in [3], in assay [4], in assay [5] and in [7] was “inactive” each time. The Potency entry in [8] is “inactive”.

For `CC1(c2ccc(Oc3ccccc3)cc2)OC(=O)N(Nc2ccccc2)C1=O` (centres undefined), the results for the Potency in assay [1], in assay [2] and in assay [3] were 21.8 µM (active), 24.5 µM (active) and 8.69 µM (active), respectively. Moreover, the Potency entry in [4], in assay [5] and in [8] was “inactive” in each case.

With `CC(c1ccc(O)cc1)c1ccc(O)cc1`, the Potency entry in assay [1], in assay [2], in assay [3], in [4], in assay [5] and in [7] was “inactive” each time. In assay [8], the Potency result was “inactive”. For the same compound, in assay [6], the Potency result was “inactive and 61.1 µM (active)”.
